PLK1 PBD inh – blocks phosphopeptide binding to human PLK1 polo-box domain. AID 720504. 2.8% of 360,000 active. Plk1 PBD binding of FITC phosphopeptide, fluorescence polarization. Potency, µM, inactives show max response, negative = inhibition, actives largely listed as inhibitors; note: series mostly up to about 57 µM; % is set by controls: 0 for no effect and ±100 for the full control effect; nearly all actives have a fitted effect of over 65% in size
PTAP TSG101 blk – blocks PTAP/TSG101 interaction to inhibit HIV-1 budding | Q99816 | Fluorescence polarization, FITC-PTAP peptide / Tsg101 binding | Potency, µM (highest dose often 115 µM), for the others: top-dose activity change, negative = inhibition, hits mostly inhibitors | 340,000 tested, under 10 active; active = well fitted inhibition curve with a large enough effect in the main read-out, with a control signal flat, not every such curve was filed as active; inconclusive = small, poorly fitted or top-dose-only effect, or effect the other way, or a change in a side signal; inactive = no such curve, though single readings can be large or run the other way; note: % of control where 0% means no effect
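Tsg101 binding domain (10 uM final) was mixed with compound and a FITC-labeled PTAP peptide (50 nM final) in HEPES pH 7.5 buffer with NaCl, Tween 20, EDTA and TCEP; fluorescence polarization was read after 20 min at r.t.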
VDR inh – inhibitors of human vitamin D receptor. VDR-SRC2-3 peptide fluorescence polarization, 2 h. Potency, µM, for the others: max response, negative = inhibition, usual class: inhibitors. AID 504847. P11473. 0.93% of 400,000 active; note: % is set by controls: 0 for no effect and ±100 for the full control effect
Target sequence (P11473 whole entry, looked up): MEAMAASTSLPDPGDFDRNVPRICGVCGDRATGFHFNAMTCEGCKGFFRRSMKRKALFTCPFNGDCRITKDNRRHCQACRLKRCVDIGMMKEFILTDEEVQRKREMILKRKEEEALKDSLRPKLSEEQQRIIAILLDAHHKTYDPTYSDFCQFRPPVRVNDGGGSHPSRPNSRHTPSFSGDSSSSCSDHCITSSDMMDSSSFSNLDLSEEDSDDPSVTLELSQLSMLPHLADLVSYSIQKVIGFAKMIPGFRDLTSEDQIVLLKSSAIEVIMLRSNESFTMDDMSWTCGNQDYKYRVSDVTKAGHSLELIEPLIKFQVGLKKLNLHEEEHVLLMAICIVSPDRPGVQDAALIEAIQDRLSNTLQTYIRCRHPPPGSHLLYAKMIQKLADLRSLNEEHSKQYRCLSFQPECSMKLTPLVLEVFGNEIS
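VDR–SRC2-3 interaction, FP format. Cmpds 23 nl via pintool, brief spin, 2 h ambient incubation.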
KAT2A inh – inhibitors of human GCN5L2 histone acetyltransferase; Q92830; GCN5L2 HAT assay, ThioGlo1 CoA-SH fluorescence; Potency, µM (doses to about 58.9 µM), without a hit: top-dose activity change, negative = inhibition, most hits filed as inhibitors; 0.21% of 390,000 active; note: % is set by controls: 0 for no effect and ±100 for the full control effect
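Enzyme at 20nM final was mixed with library compounds for 15 min at room temperature. Peptide H3(1-25) at 75uM, acetyl-CoA at 70uM and ThioGlo1 at 50uM were then added. Plates were read immediately and after 20 min (Ex340nm/Em540nm).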
USP1 inh – blocks the human USP1/UAF1 deubiquitinase complex; Potency, µM (titrated, usually from 57.1 µM), for the others: top-dose activity change, negative = inhibition, usual class: inhibitors; recombinant USP1/UAF1, Ub-Rhodamine cleavage fluorescence; 0.23% of 390,000 active; note: % is set by controls: 0 for no effect and ±100 for the full control effect; nearly all actives have a fitted effect of over 60% in size
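In this screen, compounds sit with the deubiquitinase complex (1nM) for 15 min at room temperature before Ub-Rho is added at 150nM final. Fluorescence rise is then followed for 6 reads every 60 seconds.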
* = called active by the depositor; ? = inconclusive; . = not tested or not shown. The list is not random: actives were taken first. Their share in the collection is about 3%. Unless noted, calls come from the whole dose curve; as a rule, active = well fitted curve in the direction sought with a large enough effect; inconclusive = small, poorly fitted or top-dose-only effect, or another doubt; inactive = no such curve, though single readings can be large; an effect the other way counts as inactive or inconclusive. Potency is the fitted concentration of half-maximal effect.

SMILES | PLK1 PBD inh | PTAP TSG101 blk | VDR inh | KAT2A inh | USP1 inh
Cc1cccc(N(C)C(=O)CCS(=O)(=O)c2ccc3c(c2)oc(=O)n3C)c1 | . | . | 5.5% | 0.8% | -12.9%
CCCCCCCCCCCCCCC(C(=O)O)C(O)(CC(=O)OC)C(=O)O (stereo unspecified) | . | . | 22.4µM* | 12.6µM* | .
Cc1cccc(N2CCN(C(C(=O)NCc3ccccc3)c3ccc(F)cc3)CC2)c1C (stereo unspecified) | -4.6% | . | . | . | .
C=C[C@@]1(C)CC[C@H]2C(=CC[C@@H]3[C@]2(C)CCC[C@@]3(C)C(=O)O)C1 | . | . | -8.4% | ? | .
CC1CCN(C(c2ccc(N(C)C)cc2)c2nnnn2C(C)(C)C)CC1 (stereo unspecified) | -2.9% | 1.4% | 50.1µM* | -10.8% | -9.9%
CCN(C(=O)Cn1c(C(=O)OC)cc2sccc21)c1cccc(C)c1 | . | . | 4.4% | -3.6% | -22.0%
O=C(CCCNC(=O)c1ccc(Cl)cc1)Nc1ccc(S(=O)(=O)Nc2ncccn2)cc1 | 26.7µM* | -6.0% | ? | 2.9% | -14.1%
NC(=O)C1=C(c2ccccc2)c2ccccc2C1=O | 4.23µM* | -5.6% | 39.8µM* | . | -13.6%
CCOc1ccccc1NC(=O)CN1c2ccccc2S(=O)(=O)c2ccccc21 | . | . | -5.1% | -12.9% | -1.7%
CCOc1ccc(NC(=O)c2nn(C)c3c2COc2ccccc2-3)cc1 | . | . | -0.6% | -14.8% | 4.3%
CN1CCN(C(c2ccccn2)c2cc(Cl)c3cccnc3c2O)CC1 (stereo unspecified) | 9.47µM* | -0.1% | 50.1µM* | -16.0% | -13.1%
Cc1ccc(C(=O)N/C(=C\c2ccc(Cl)cc2)C(=O)NC2CCCCC2)cc1 | . | . | -7.8% | -9.5% | 10.5%
COc1ccc(/C=C2/C(=O)N(c3ccccc3)N=C2C)cc1OC | 2.99µM* | -2.9% | -0.5% | -3.3% | -25.8%
O=C(NCCc1ccccc1)Nc1ccc2c(c1)OCO2 | -1.3% | -0.8% | -2.6% | -1.5% | -24.1%
O=c1cc(Br)c(O)c(Br)cc1Br | 21.2µM* | -11.6% | ? | . | -26.7%
CC(C)(C)NC(=O)C(c1ccncc1)N(C(=O)Cn1nnc(-c2ccc(F)cc2)n1)c1ccccc1 (stereo unspecified) | 26.7µM* | -1.0% | ? | 0.3% | -9.8%
CC12CCC(C(=O)N(CSC(=S)N/N=C\c3ccccc3)C1=O)C2(C)C (stereo unspecified) | 3.36µM* | -3.7% | -17.2% | -18.0% | -18.7%
NS(=O)(=O)c1ccc(NC(=S)NC2CCCCC2)cc1 | 10.6µM* | 0.7% | ? | 0.4% | -11.4%
COc1ccc(F)cc1S(=O)(=O)n1cc(C)nc1-c1ccccc1 | 4.23µM* | -4.5% | ? | 1.6% | -17.7%
C=CCNc1nc(-c2ccc(O)c(C(N)=O)c2)cs1 | 2.99µM* | -2.0% | ? | 5.2% | -19.8%
Cc1ccc(NC(=O)CN2CCN(S(=O)(=O)c3ccc(C(C)C)cc3)CC2)cc1F | . | . | 25.6% | -6.8% | -15.8%
C=CCNC(=O)Nc1cc(Cl)ccc1OC | 26.7µM* | -4.2% | -9.9% | -1.7% | -22.0%
COc1ccc(-c2c(C)c3ccc(O)c(CN4CCOCC4)c3oc2=O)cc1OC | . | . | 9.4% | -13.3% | -36.1%
COc1ccc(CCNC(=O)CSc2ccc(NC(C)=O)cc2)cc1OC | 13.4µM* | -0.2% | -4.3% | -5.4% | ?
CC1CCN(C(=S)c2ccc(N(C)C)cc2)CC1 | 29.9µM* | -8.8% | -4.2% | -20.8% | -11.7%
SMILES | PLK1 PBD inh | PTAP TSG101 blk | VDR inh | KAT2A inh | USP1 inh
Cc1oncc1C(=S)Nc1ccccc1 | 26.7µM* | -6.2% | -4.4% | -0.3% | -2.1%
Cc1ccccc1-c1cncnc1N(C)Cc1ccco1 | . | . | 39.8µM* | ? | .
CCCCNC1=CC(=O)C(=O)c2ccccc21 | -17.3% | -9.8% | ? | -4.8% | 25.1µM*
CC(=O)Nc1sc(NC(=O)c2ccccc2)nc1-c1cccs1 | -5.2% | -2.6% | -9.7% | -4.7% | -6.7%
CCNc1nc(NCC)n2c(SCC(=O)Nc3ccccc3OC(F)F)nnc2n1 | -11.4% | -3.4% | 5.4% | -4.0% | -4.7%
COC(=O)c1ccccc1NC(=O)C(C)Oc1ccccc1 (stereo unspecified) | 2.99µM* | 1.5% | ? | 0.1% | -19.4%
COc1cccc2cc(C(=O)N3CCC(C)CC3)c(=O)oc12 | -24.1% | -0.7% | -17.4% | -7.6% | ?
CC(/C=C/c1ccccc1F)=N\NC(=O)c1ccccc1 | -3.0% | -0.1% | 13.5% | -5.3% | -11.9%
Cc1ccsc1/C=C1/C(=O)NN(c2ccccc2)C1=O | -20.8% | 0.4% | -28.0% | -12.5% | 2.6%
O=C(O)Cn1c2c(c3ccccc31)CSc1ccc(Cl)cc1-2 | 13.4µM* | -7.2% | ? | ? | -19.1%
CCOC(=O)c1cc(-c2ccc(/C=C3/C(=O)N(c4ccc(C(=O)O)cc4)N=C3C)o2)ccc1Cl | 0.844µM* | -1.6% | ? | -0.1% | -25.3%
COc1ccc(Cl)cc1NC(=O)c1nn(-c2ccc(C)cc2)c(=O)n(C)c1=O | . | . | 23.2% | -2.7% | -10.0%
O=c1cc(CSc2n[nH]c(-c3ccncc3)n2)nc2sccn12 | -11.3% | -4.5% | 8.2% | -1.5% | ?
O=C(NC1CCCCCC1)c1ccc(Br)o1 | -7.8% | -0.6% | 7.1% | -2.2% | 1.2%
O=c1nc2n(c3ccccc13)Cc1ccccc1-2 | . | . | . | 1.1% | .
COC(=O)[C@H]1Cc2c([nH]c3ccccc23)CN1C(=O)COc1ccc2c(C)cc(=O)oc2c1 | . | . | 3.9% | . | .
COC(=O)c1ccc(OCC2c3cc(OC)c(OC)cc3CCN2C(=O)COc2ccc(Cl)cc2)cc1 (stereo unspecified) | . | . | 5.1% | 0.6% | -22.8%
CC(=O)Nc1ccc(C2=NN(C)C(=NCc3ccccc3)SC2)cc1 | 29.9µM* | 0.4% | -15.8% | -9.8% | -20.6%
Cc1cccc2c(=O)c(-c3ccc4c(c3)OCO4)c(NC(=O)c3ccco3)oc12 | 23.8µM* | -4.0% | -11.9% | -13.3% | -17.0%
CCN(c1ccccc1)S(=O)(=O)c1c(-c2ccc(C)cc2)csc1C(=O)OC | . | . | -12.6% | -1.5% | -19.2%
CC1=NN(c2ccc(Br)cc2)C(=O)/C1=C/c1ccc(-c2ccccc2C(=O)O)o1 | 11.9µM* | -0.1% | ? | 4.8% | -8.6%
O=C1Nc2cccnc2Sc2ccccc21 | -10.0% | -3.9% | 3.3% | -12.9% | -9.1%
CCCc1cc(=O)n2nc(N3CCC(C(=O)NCc4ccco4)CC3)sc2n1 | 23.8µM* | -5.5% | -28.3% | -1.1% | -12.3%
COCCNC(=S)NNc1ccccc1[N+](=O)[O-] | 15µM* | -1.5% | ? | 2.9% | 5.9%
Cc1ccc(S(=O)(=O)N2CCCC(C(=O)O)C2)s1 (stereo unspecified) | 29.9µM* | -6.0% | -23.2% | -6.1% | -4.0%

High-throughput results: PubChem BioAssay, National Center for Advancing Translational Sciences (NCATS)
